For 43 sequences, binding signal results are on record in article PMC7819943, “Rice protein-binding microarrays: a tool to detect cis-acting elements near promoter regions in rice”.

In all, about 39,000 sequences were measured (“fluorescence intensity (a.u.)”: median about 4,300, highest 2% from about 39,000 on). Many of the other results were omitted from the sample, so the highest values are more common in it than they were.

In the assay the target is T1, OsSMF1 (Oryza sativa, UniProt Q6ZLB0 1-436).
T1 sequence: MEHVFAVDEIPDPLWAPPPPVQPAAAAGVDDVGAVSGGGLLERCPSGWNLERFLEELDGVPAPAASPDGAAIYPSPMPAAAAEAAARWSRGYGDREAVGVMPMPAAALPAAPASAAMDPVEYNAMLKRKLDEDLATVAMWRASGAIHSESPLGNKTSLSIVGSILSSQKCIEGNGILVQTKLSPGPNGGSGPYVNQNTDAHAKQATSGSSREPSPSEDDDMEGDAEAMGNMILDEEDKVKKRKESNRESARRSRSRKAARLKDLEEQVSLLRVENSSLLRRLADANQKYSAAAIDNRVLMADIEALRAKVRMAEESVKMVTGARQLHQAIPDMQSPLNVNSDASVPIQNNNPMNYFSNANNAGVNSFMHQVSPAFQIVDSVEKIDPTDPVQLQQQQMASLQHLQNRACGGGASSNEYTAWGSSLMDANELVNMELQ
In words: protein-binding microarray (RPBM); PBS, 2% BSA, 51.3 ng/ul salmon testes DNA, 50 uM zinc acetate, 200 nM TF, 25 C, 1 h; high values mean tight binding. Particulars: protein: recombinant; tags: N-terminal polyhistidine and DsRed monomer fusion (pET32a); chain copies: 2; label: CyDye5-dUTP incorporated in the synthesized complementary strand; 3' TTTTT single-stranded linker to array surface; dsDNA, one strand shown. Put shortly:
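The binding signal is fluorescence intensity per feature, in arbitrary units, read on an Axon 4000B scanner. Polyhistidine- and DsRed-tagged transcription factors (N-terminal fusions) from E. coli BL21-CodonPlus were purified on Ni–NTA and applied at 200 nM for 1 h at 25 °C to a double-stranded, BSA-blocked custom Agilent array in buffer with 50 µM zinc acetate.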
As to “TATGGACACCATCCTTGTCATTGGGTTAGGACTGGCCTTACGGAGTCACCTAGTGCAG”, the binding signal is 3630 fluorescence intensity (a.u.). Regarding “TTTATATAATAGTTACTTACTATACTATTAATACTTGATTCGGAGTCACCTAGTGCAG”, the binding signal is 16600 fluorescence intensity (a.u.). To “ATTCATATATATATATACACACACACTTACTTTGTATATGCGGAGTCACCTAGTGCAG” belongs 3190 fluorescence intensity (a.u.); to “CTTGTTTCACCTGTCATACACACGTTACGTCTTAGAGTCCCGGAGTCACCTAGTGCAG”, 5140 fluorescence intensity (a.u.). With “GGGCCCCGCAGGCGCAGGCGCAGCGGTACGCCGTCGTCGGCGGAGTCACCTAGTGCAG” the figure was 54200 fluorescence intensity (a.u.). As to “TCAGTAGGCCAGTAGCTAGCTGCTGCCTTCACACATCAATCGGAGTCACCTAGTGCAG”, the binding signal was 3160 fluorescence intensity (a.u.). As for “GGATAAGTGCCCCTACCAATAGGTGGACCCTTGTCACTGGCGGAGTCACCTAGTGCAG”, the binding signal is 19300 fluorescence intensity (a.u.). Turning to “ATTTAGTGCTAAATATGTAGTTTCATGATACATCATGTTACGGAGTCACCTAGTGCAG”, the binding signal is 3850 fluorescence intensity (a.u.). For the sequence “CACCAAACCCCAACCCACCTCCAGGTCATCCACCCACATCCGGAGTCACCTAGTGCAG”, the binding signal was 3900 fluorescence intensity (a.u.). As for “CTAAGGGTCTAAGAGATGATGCTGTGATGAGGTGGATCATCGGAGTCACCTAGTGCAG”, the binding signal was 4840 fluorescence intensity (a.u.). In the case of “TTCTGTAACTTTTCCAACTCACCTTCCTCGCTTCCCACGCCGGAGTCACCTAGTGCAG”, the binding signal is 4820 fluorescence intensity (a.u.). To “CTGTCCATTGATCTGTCCCTGGCAGCGACGTGACGTCCCACGGAGTCACCTAGTGCAG” belongs 4890 fluorescence intensity (a.u.); to “CATAATTAGCGGTTGATTACTGTAGCATCACTGTAACAAACGGAGTCACCTAGTGCAG”, 3730 fluorescence intensity (a.u.); to “TTGTCGTCCACGCCGCCATCTCCTTGGTCATCCGCAACAACGGAGTCACCTAGTGCAG”, 3430 fluorescence intensity (a.u.). “TCAAGTCATGAATTCTCCTATTTCAAGTCACTTCAGAAGTCGGAGTCACCTAGTGCAG”: the binding signal is 3330 fluorescence intensity (a.u.). With “AGCACACATACTAGTACTATATGACAAGTCCACGGAGAGCCGGAGTCACCTAGTGCAG” the figure was 3760 fluorescence intensity (a.u.); with “GTGTAAAAGTTTTGACGTGTCACATCGGATATACGGACACCGGAGTCACCTAGTGCAG”, 15300 fluorescence intensity (a.u.). On to “GTGGAATATTTCTGATCATGGTTTGGGAATAAACGTTCTGCGGAGTCACCTAGTGCAG”, for which the binding signal was 3310 fluorescence intensity (a.u.). Take “CCCAATCCGAACGGGACAGCTGCCCACGTGCGACCCATGTCGGAGTCACCTAGTGCAG”: the binding signal is 4920 fluorescence intensity (a.u.). With “GGTTGGTATTAACCGCTGATGGTGAATGCCAACCTCAGAACGGAGTCACCTAGTGCAG” the figure was 51200 fluorescence intensity (a.u.); with “CTTTTGGCAAAATCCGTGATGCAGCATCGATCCCTGTCAACGGAGTCACCTAGTGCAG”, 39800 fluorescence intensity (a.u.). As for “TCCGTGACACCGTGACAGCGTGGACGTTCATAACCTTCCACGGAGTCACCTAGTGCAG”, the binding signal is 9010 fluorescence intensity (a.u.).

With “TTGCATCAGGCCCTCTTCAATGATTTAAACAAACAATGGACGGAGTCACCTAGTGCAG”, the binding signal was 52300 fluorescence intensity (a.u.). With “ACTCGCCTGGAAACCGTGAGATGAATTTATTAAGCCTAATCGGAGTCACCTAGTGCAG” the figure was 3930 fluorescence intensity (a.u.). For “CGGCCCAGCAGGCGAGCGTGACGTGGACCGGTCGTTTCGCCGGAGTCACCTAGTGCAG”, the binding signal was 5650 fluorescence intensity (a.u.). With “AAACTTCTCTTCAGATAAAGATTTACTACCGTGTCAAATTCGGAGTCACCTAGTGCAG”, the binding signal was 3800 fluorescence intensity (a.u.). Take “ATTGAAAATTCTCTACTCTTTACACGTGTCCATCATCCCACGGAGTCACCTAGTGCAG”: the binding signal was 19100 fluorescence intensity (a.u.). As to “ACCATCTCTCTCTCTCTCTCTGCATGCATATCTTCTCCTCCGGAGTCACCTAGTGCAG”, the binding signal is 3210 fluorescence intensity (a.u.). As for “TATGACTAATCATGGACTAATTAGGCTCAAAAGATTCGTCCGGAGTCACCTAGTGCAG”, the binding signal is 33200 fluorescence intensity (a.u.). Turning to “AACATGAAAGCTCAAGAGCTCGTGCTGACGGCTGAGAATCCGGAGTCACCTAGTGCAG”, the binding signal was 3150 fluorescence intensity (a.u.). Turning to “GATGACGACGGCGATGACGGCGGGGCGGTTTGGAGCGGGGCGGAGTCACCTAGTGCAG”, the binding signal was 4720 fluorescence intensity (a.u.). To “CGTCGATGGCGTGCGTGAGAGCCTCCACGCCTTGCTGCCGCGGAGTCACCTAGTGCAG” belongs 4660 fluorescence intensity (a.u.). Turning to “GGGGTGAGGTGAGGTTACCACGTCGGCGACGGTGAGGAAGCGGAGTCACCTAGTGCAG”, the binding signal is 6110 fluorescence intensity (a.u.). “TATCCAAAATTTCATCCAACTCTTGTGGGAGAAACGGACACGGAGTCACCTAGTGCAG”: the binding signal was 39500 fluorescence intensity (a.u.).

For the sequence “ATAAAAGAGAAGAGCAGCAGGCCAGCTGCAGGACGGACTTCGGAGTCACCTAGTGCAG”, the binding signal was 3820 fluorescence intensity (a.u.). Take “CAAATCAAATTACCACATAAGCACCACGTCAATGCCACGTCGGAGTCACCTAGTGCAG”: the binding signal was 22200 fluorescence intensity (a.u.).

With “AGCAAGCAAAGCCGAAGAATTGTTACACGGCCAAAGTGGACGGAGTCACCTAGTGCAG”, the binding signal was 41200 fluorescence intensity (a.u.). For the sequence “AACCAGTCGCCGCTCGCCACGTGGCACCCTCCACCTCCCTCGGAGTCACCTAGTGCAG”, the binding signal was 50500 fluorescence intensity (a.u.). As for “AGTTGTGATGTCGCCACGTTGGCGGCCGGCGACTGCGCCACGGAGTCACCTAGTGCAG”, the binding signal was 12000 fluorescence intensity (a.u.). In the case of “GGCCGCGTGCGTGTGTCCAAACCTTCTCCACGCATTTCCTCGGAGTCACCTAGTGCAG”, the binding signal is 4220 fluorescence intensity (a.u.). On to “CGCCGCTGCCGCCAAACCGTCGGTGGAGAAGGCCTACCGGCGGAGTCACCTAGTGCAG”, for which the binding signal is 59200 fluorescence intensity (a.u.). With “TTCTTTCATCAATTACTAGGCCTAGATGGGTAATTTTGGTCGGAGTCACCTAGTGCAG”, the binding signal is 3200 fluorescence intensity (a.u.). As for “TGCAAGCAGCAAGCGTGTCACTACGTTTACATGACATGCACGGAGTCACCTAGTGCAG”, the binding signal was 47600 fluorescence intensity (a.u.).
